Results published in PubChem BioAssay (NCI).
Compounds without any hit were thinned out: in the full panel of roughly 79,000, 15% have a hit. Cut-off read from the data, not from the text of the source: active = growth inhibition above about 70%; inactive = the rest. Where a SMILES comes first, the peptide text is derived from it. The star is where a group is joined. Boc = CC(C)(C)OC(=O)*; OBn = c1ccc(CO*)cc1

Columns and labels:
[1] = NCI Yeast Anticancer Drug Screen. Data for the rad50 strain (AID 155);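 note: 0% = growth of vehicle-only cultures of the same strain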; settings: S. cerevisiae rad50 strain growth inhibition; at 50.0 µM; stronger effect = higher value
In short: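 Relative growth inhibition (compound vs vehicle) was measured in yeast with a defined repair-gene alteration.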

[2] = NCI Yeast Anticancer Drug Screen. Data for the mec2-1 strain (AID 157); settings: S. cerevisiae mec2-1 strain, at 50.0 µM, stronger effect = higher value
In short: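 Readout is yeast growth inhibition, normalised to vehicle-treated controls, in the mec2-1 strain exposed to compound.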

[3] = NCI Yeast Anticancer Drug Screen. Data for the sgs1 mgt1 strain (AID 161);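 note: 0% = growth of cultures given vehicle only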; settings: S. cerevisiae sgs1 mgt1 strain, at 50.0 µM, stronger effect = higher value
In short: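 Compounds are added to genetically altered yeast, and growth is compared with cultures given vehicle alone to give percent inhibition.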

[4] = NCI Yeast Anticancer Drug Screen. Data for the cln2 rad14 strain (AID 165);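 note: 0% = growth equal to vehicle treated cultures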; settings: S. cerevisiae cln2 rad14 strain, at 50.0 µM, stronger effect = higher value
In short: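 Relative to vehicle controls, growth inhibition of compound-treated cln2 rad14 yeast was recorded.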

[5] = NCI Yeast Anticancer Drug Screen. Data for the bub3 strain (AID 167); settings: S. cerevisiae bub3 mutant strain, at 50.0 µM, stronger effect = higher value
In short: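 Screening used yeast with an engineered genetic alteration affecting cell cycle control. Compound-exposed cultures were compared with vehicle cultures, and reduced growth was taken as inhibition.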

[6] = NCI Yeast Anticancer Drug Screen. Data for the mlh1 rad18 strain (AID 175); settings: S. cerevisiae mlh1 rad18 strain growth inhibition; at 50.0 µM; stronger effect = higher value
In short: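 Test agents were incubated with a yeast strain of defined genotype (DNA damage repair defect). Inhibition of growth was derived by comparison with vehicle-exposed cultures.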

Measured: growth inhibition

CCC(C)NS(=O)(=O)c1ccc(Cl)cc1 (stereo not drawn)
inactive: [1] 18.4% | [2] 9.55% | [3] 6.45% | [4] 8.6% | [5] 5.85% | [6] 3.7%

C1CCC2C(C1)CCCC2NC1=NCCO1 (stereo not drawn)
inactive: [1] 1.75% | [2] -23.7% | [3] 7.85% | [4] 12.8% | [5] -1.1% | [6] 12.3%

CC1CCCC2(CC[N+](C)(CCC[N+](C)(C)C)CC2)C1 (stereo not drawn)
inactive: [1] -9.5% | [2] -7.95% | [3] -16.2% | [4] 15.1% | [5] -41% | [6] -1.7%

CC(=O)N[C@@H]1CCC[C@H](NC(C)=O)C1
inactive: [1] -9.75% | [2] -44.4% | [3] -12.7% | [4] -17.1% | [5] 12.7% | [6] -23.9%

CCCCCCCCCCC1SCC(=O)N1c1nncs1 (stereo not drawn)
inactive: [1] 13.2% | [2] 0.75% | [3] 16.6% | [4] 10.2% | [5] 4.2% | [6] 4.25%

O=C(C(=O)c1cc(-c2ccccc2)nc2ccc3ccccc3c12)c1ccccc1
inactive: [1] -24.3% | [2] -5.65% | [3] -1.05% | [4] 13.9% | [5] 30.1% | [6] 14.3%

COc1ccc(CC2(C(=O)O)NCCc3cc(O)c(OC)cc32)cc1O (stereo not drawn)
inactive: [1] 16.7% | [2] -3.25% | [3] -13.7% | [4] 4.15% | [5] -0.5% | [6] -5.5%

Cc1nc2cccc3ccc4cc5ccccc5c1c4c32
inactive: [1] 69.6% | [2] 12.7% | [3] 16.1% | [4] 7.3% | [5] 25.9% | [6] 14.9%

O=C1c2ccc([N+](=O)[O-])cc2C(=O)N1CC(F)(F)F
inactive: [1] -0.9% | [2] 8.35% | [3] 10.6% | [4] 14.8% | [5] -3% | [6] 3.8%

c1ccc(N=C(Nc2ccccc2)N2CCCC2)cc1
inactive: [1] -33.2% | [2] -13.6% | [3] -28.1% | [4] 5.7% | [5] -19.8% | [6] -19.4%

Cc1ccc(NC(=O)c2ccc(C)c(N)c2)c(C)c1
inactive: [1] -16.2% | [2] -21.2% | [3] -15.8% | [4] -9.7% | [5] -25.1% | [6] -5.7%

CC(C)(Cl)C1CCC(CC(Cl)(Cl)Cl)CC1 (stereo not drawn)
inactive: [1] 5.3% | [2] -16.4% | [3] 0.6% | [4] -26.9% | [5] 11.9% | [6] 9.75%

COC(=O)c1ccccc1NC(=O)Nc1ccc(F)c([N+](=O)[O-])c1
inactive: [1] 3.75% | [2] 22.9% | [3] 3.15% | [4] 0.85% | [5] 11.6% | [6] -10.9%

Cc1cc(Cl)c(=O)n(-c2ccccc2)n1
inactive: [1] 3.65% | [2] -9.7% | [3] -9.95% | [4] -27.8% | [5] 4.75% | [6] -16.1%

CC(C)CCOC(=O)NC(Nc1ccc(F)cc1)(C(F)(F)F)C(F)(F)F
inactive: [1] -10.6% | [2] -15.9% | [3] -40.5% | [4] -13.3% | [5] -5.2% | [6] -25.9%

Cc1cc(N/N=C/c2ccnc3ccccc23)c2cc3c(cc2n1)OCO3
inactive: [1] 43.4% | [2] 18% | [3] 23.4% | [4] 27% | [5] 31.7% | [6] 20.9%

O=[N+]([O-])c1ccc(/C=C/c2csnn2)cc1
inactive: [1] -16.7% | [2] -31.8% | [3] -13.8% | [4] 22% | [5] 2% | [6] -24.6%

O=c1oc(Cl)cc2oc(=O)n(-c3ccccc3)c(=O)c12
inactive: [1] 10.8% | [2] 7% | [3] 18.8% | [4] -3.15% | [5] -9.25% | [6] 9.45%

BrCc1cccc2cccc(CBr)c12
inactive: [1] -5.35% | [2] 17.4% | [3] 10.4% | [4] -10.5% | [5] 9.05% | [6] 2.65%

Cc1c(C)c(C(=O)O)c(C)c(C)c1C(=O)O
inactive: [1] 25.9% | [2] -8.1% | [3] 17.9% | [4] 9.1% | [5] 24.4% | [6] 0.05%

Cn1c(=O)c2c(ncn2C2C(=O)NNC2=O)n(C)c1=O
inactive: [1] -7.15% | [2] -8.45% | [3] -17.2% | [4] 2.35% | [5] 7.55% | [6] 0.9%

COc1ccc(/C=N/NC(=O)CCCCCCCCC(=O)N/N=C/c2ccc(OC)c(OC)c2)cc1OC
inactive: [1] -26.4% | [2] -13.4% | [3] -23.4% | [4] -50.2% | [5] -0.75% | [6] -12.5%

CC1(C)OC(=O)C(=Cc2ccc(-c3ccccc3[N+](=O)[O-])o2)C(=O)O1
inactive: [1] 3.05% | [2] 6.25% | [3] 31% | [4] 23.6% | [5] 29.5% | [6] 26.6%

Cc1ccc(S(=O)(=O)N2CCCN(S(=O)(=O)c3ccc(C)cc3)COC2)cc1
inactive: [1] 4.1% | [2] 11.6% | [3] -8.4% | [4] 3.1% | [5] -10.4% | [6] -1.25%

COc1ccc(/C=C/C(=O)c2c(-c3ccccc3)nn(C)c(=O)c2N2CCCCC2)cc1
inactive: [1] 7.8% | [2] -8.5% | [3] -10.8% | [4] 26.5% | [5] 7.05% | [6] 1.7%

C=CCNC(=S)N1CC(C)C(=O)Nc2ccccc21 (stereo not drawn)
inactive: [1] -26.1% | [2] -18.2% | [3] -29.9% | [4] 6.6% | [5] 11.3% | [6] -14.4%

CCOC1=NC(C)C(C)N1 (stereo not drawn)
inactive: [1] -5.1% | [2] -11.1% | [3] -13.4% | [4] 9.05% | [5] 6.25% | [6] -21.1%

NC(=S)c1ccc(N=Cc2ccccn2)cc1
inactive: [1] -0.25% | [2] -0.35% | [3] -1.7% | [4] -12.3% | [5] 3.1% | [6] -8%

COC(=O)c1ccc(C(=O)OC)cc1
inactive: [1] -12.2% | [2] -26.1% | [3] 15.9% | [4] 12.2% | [5] 8.95% | [6] 11.3%

O=[N+]([O-])c1ccc(/C(=C/c2ccc(F)cc2)S(=O)(=O)c2ccccc2)o1
inactive: [1] 37.4% | [2] 19.4% | [3] 50.3% | [4] -0.65% | [5] 8.4% | [6] 39.4%

CCOC(OCC)C1CC=CCC1 (stereo not drawn)
inactive: [1] 0.1% | [2] -1.65% | [3] -6.7% | [4] -13.1% | [5] -6.4% | [6] -0.95%

Cc1cc(Cl)ccc1NC(=O)NC(C)(C)COC(=O)Nc1cccc(Cl)c1
inactive: [1] 26% | [2] -7.3% | [3] 23.4% | [4] 9.15% | [5] 16.1% | [6] 27.9%

O=C(NNC(=O)C(Oc1ccccc1)c1ccccc1)C(Cl)Cl (stereo not drawn)
inactive: [1] -9.5% | [2] 4.55% | [3] 0.55% | [4] -2.45% | [5] 10.3% | [6] 5.9%

CC(C)CC(NC(=O)OC(C)(C)C)C(=O)NC(CC(=O)OCc1ccccc1)C(=O)OCc1ccccc1 (stereo not drawn) (Boc-Leu-Asp(OBn)-OBn; configuration not given here)
inactive: [1] 26.3% | [2] -7.25% | [3] 15.5% | [4] 2.2% | [5] 15.8% | [6] 33.5%

COC(=O)c1cc(C(=O)O)c(=O)n2ccccc12
inactive: [1] 23% | [2] 50% | [3] 32.1% | [4] 53.2% | [5] 35.2% | [6] 41.5%

O=C(O)c1ccccc1C(=O)CC(O)(C(F)(F)F)C(F)(F)F
inactive: [1] -20.6% | [2] 9.9% | [3] -1.5% | [4] -31.3% | [5] -10.9% | [6] -20.9%

CSc1nc2c(c(=O)n1C)N=C(c1ccccc1)[C@H](C(CC(=O)c1ccccc1)c1ccccc1)C(c1ccccc1)N2 (stereo partly drawn)
inactive: [1] 46.6% | [2] 43.9% | [3] 41.1% | [4] 24.2% | [5] 14.6% | [6] 11.8%

COc1cccc(C2c3cc4c(cc3OC(N3CCOCC3)C2C)OCO4)c1OC (stereo not drawn)
inactive: [1] -25.4% | [2] -10.1% | [3] -7.85% | [4] 2.55% | [5] -2.05% | [6] -6.1%
